Holding throughout (assay): DAPPL (digital affinity profiling via proximity ligation, sequencing); 10 mM Tris-HCl pH 7.5, 50 mM NaCl, 1 mM DTT, 4% glycerol, room temperature, 30 min; GST-TFs on glutathione beads, 16-mer random dsDNA library, 0.1% formaldehyde crosslink after washing; high values mean tight binding
What all share (conditions): protein: recombinant; tags: N-terminal GST; dsDNA, one strand shown

One assay addresses T1, ERF (Homo sapiens, UniProt P50548 1-548).
T1 sequence: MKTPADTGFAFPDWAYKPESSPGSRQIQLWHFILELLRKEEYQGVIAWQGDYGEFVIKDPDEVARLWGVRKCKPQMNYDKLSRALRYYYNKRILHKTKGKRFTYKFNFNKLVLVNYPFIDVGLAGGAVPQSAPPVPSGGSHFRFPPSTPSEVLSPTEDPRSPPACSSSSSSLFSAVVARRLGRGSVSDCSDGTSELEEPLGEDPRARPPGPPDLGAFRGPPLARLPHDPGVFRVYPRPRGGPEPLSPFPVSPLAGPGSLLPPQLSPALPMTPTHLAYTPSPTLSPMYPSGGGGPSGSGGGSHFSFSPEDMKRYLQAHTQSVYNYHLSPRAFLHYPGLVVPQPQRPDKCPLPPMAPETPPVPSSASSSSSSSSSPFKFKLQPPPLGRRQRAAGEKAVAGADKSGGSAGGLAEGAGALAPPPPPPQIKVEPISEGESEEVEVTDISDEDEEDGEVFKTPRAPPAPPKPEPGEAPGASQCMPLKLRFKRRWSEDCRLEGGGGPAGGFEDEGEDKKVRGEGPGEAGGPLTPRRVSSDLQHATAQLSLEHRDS
The gist of the method:
(§1)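 Pools of DNA-barcoded human transcription factors, expressed in yeast as GST fusions on glutathione beads and combined with a tag-only sample, were incubated with 200 nmole of a 16-mer random double-stranded DNA library. Incubation took 30 min at room temperature in Tris/NaCl/DTT/glycerol buffer and was followed by washing, 0.1% formaldehyde crosslinking, proximity ligation (BsaI/T4 ligase, 1 h, 37 °C), PCR amplification and sequencing on an Illumina NextSeq500. Binding signal is the ratio of a hexamer's read frequency for a factor to its frequency for the tag-only sample.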

In another assay the target is T2, ETV3L (Homo sapiens, UniProt Q6ZN32 1-361).
T2 sequence: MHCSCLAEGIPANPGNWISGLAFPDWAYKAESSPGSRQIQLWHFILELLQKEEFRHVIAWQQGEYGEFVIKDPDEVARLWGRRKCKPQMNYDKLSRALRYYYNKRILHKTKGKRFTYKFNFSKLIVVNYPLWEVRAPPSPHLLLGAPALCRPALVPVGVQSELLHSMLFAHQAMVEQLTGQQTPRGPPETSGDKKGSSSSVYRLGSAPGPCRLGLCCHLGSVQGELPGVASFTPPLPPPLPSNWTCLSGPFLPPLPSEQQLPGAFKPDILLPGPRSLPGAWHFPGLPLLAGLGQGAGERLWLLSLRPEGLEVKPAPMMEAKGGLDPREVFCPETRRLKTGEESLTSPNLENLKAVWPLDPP
The gist of the method: as §1

In another assay the target is T3, ETS2 (Homo sapiens, UniProt P15036 1-469).
T3 sequence: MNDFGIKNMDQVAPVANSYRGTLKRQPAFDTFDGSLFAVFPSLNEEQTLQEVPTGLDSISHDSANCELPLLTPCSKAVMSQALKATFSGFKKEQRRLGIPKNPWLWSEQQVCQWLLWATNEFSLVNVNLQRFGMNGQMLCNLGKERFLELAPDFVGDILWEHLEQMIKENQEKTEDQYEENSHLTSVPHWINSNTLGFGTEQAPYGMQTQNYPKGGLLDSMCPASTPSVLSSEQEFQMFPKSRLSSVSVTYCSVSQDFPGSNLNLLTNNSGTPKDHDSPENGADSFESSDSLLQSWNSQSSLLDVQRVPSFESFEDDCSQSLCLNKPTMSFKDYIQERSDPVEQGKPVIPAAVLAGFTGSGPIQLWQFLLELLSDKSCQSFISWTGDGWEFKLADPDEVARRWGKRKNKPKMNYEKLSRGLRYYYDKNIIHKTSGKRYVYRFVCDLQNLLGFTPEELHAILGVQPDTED
The method in brief: as §1

In another assay the target is T4, ETV7 (Homo sapiens, UniProt Q9Y603 1-341).
T4 sequence: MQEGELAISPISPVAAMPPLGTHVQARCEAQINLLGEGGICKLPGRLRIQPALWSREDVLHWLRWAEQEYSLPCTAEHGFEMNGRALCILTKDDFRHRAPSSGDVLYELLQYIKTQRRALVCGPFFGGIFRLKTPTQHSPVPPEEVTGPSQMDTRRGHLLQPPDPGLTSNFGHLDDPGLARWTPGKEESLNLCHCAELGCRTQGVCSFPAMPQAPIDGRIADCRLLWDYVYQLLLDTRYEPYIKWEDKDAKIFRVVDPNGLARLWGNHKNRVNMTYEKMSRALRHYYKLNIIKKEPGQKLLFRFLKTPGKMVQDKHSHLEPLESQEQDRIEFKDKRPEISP
The method in brief:
as §1

The target of a further assay is T5, ELF5 (Homo sapiens, UniProt Q9UKW6-2 1-255).
T5 sequence: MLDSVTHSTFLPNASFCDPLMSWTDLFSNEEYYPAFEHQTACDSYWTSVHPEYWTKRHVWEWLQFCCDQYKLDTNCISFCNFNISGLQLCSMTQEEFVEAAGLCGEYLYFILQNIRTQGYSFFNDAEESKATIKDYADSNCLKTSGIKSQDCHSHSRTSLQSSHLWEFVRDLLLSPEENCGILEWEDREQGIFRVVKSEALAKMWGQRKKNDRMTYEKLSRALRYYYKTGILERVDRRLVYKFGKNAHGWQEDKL
The method in brief:
as §1

The next assay concerns the target T6, ETV3 (Homo sapiens, UniProt P41162-2 1-143).
T6 sequence: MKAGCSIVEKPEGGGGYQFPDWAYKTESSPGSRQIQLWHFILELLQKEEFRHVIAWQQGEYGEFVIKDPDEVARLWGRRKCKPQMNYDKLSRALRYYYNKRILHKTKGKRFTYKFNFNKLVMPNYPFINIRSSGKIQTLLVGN
The gist of the method:
as §1

The next assay has as its target ETV6 (Homo sapiens, UniProt P41212 1-452). The gist of the method: as §1

ETV6, sequence (P41212 whole entry): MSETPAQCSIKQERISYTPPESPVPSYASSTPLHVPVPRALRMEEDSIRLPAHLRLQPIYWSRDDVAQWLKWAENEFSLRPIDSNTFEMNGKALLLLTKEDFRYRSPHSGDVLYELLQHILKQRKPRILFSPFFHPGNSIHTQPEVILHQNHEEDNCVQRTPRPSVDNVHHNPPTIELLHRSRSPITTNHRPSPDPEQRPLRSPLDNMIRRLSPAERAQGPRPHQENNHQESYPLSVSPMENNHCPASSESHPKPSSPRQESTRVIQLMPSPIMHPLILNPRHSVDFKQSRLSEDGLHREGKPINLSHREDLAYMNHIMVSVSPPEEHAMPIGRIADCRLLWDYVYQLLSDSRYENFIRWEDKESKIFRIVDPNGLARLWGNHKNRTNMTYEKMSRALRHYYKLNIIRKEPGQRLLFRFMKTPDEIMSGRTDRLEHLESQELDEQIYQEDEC

With CGAACT, the binding signal in the assay with ERF is 1.16 fold enrichment (6-mer frequency, TF over GST control); with ETV3L, 1.12 fold enrichment (6-mer frequency, TF over GST control); with ETS2, 1.18 fold enrichment (6-mer frequency, TF over GST control); in the assay with ETV7 it was 1.15 fold enrichment (6-mer frequency, TF over GST control); in the assay with ELF5, 1.07 fold enrichment (6-mer frequency, TF over GST control); in the assay with ETV3 it was 1.18 fold enrichment (6-mer frequency, TF over GST control). In addition, the binding signal with ETV6 was 1.13 fold enrichment (6-mer frequency, TF over GST control).

TTGAGG: the binding signal is 1.12 fold enrichment (6-mer frequency, TF over GST control) in the assay with ERF; 1.03 fold enrichment (6-mer frequency, TF over GST control) in the assay with ETV3L; 1.04 fold enrichment (6-mer frequency, TF over GST control) with ETS2; 1.03 fold enrichment (6-mer frequency, TF over GST control) in the assay with ETV7; 1.11 fold enrichment (6-mer frequency, TF over GST control) in the assay with ELF5; 1.12 fold enrichment (6-mer frequency, TF over GST control) with ETV3. For the same sequence, the binding signal with ETV6 was 1.13 fold enrichment (6-mer frequency, TF over GST control).

With GCTGAC, the binding signal in the assay with ERF is 1.08 fold enrichment (6-mer frequency, TF over GST control); in the assay with ETV3L it was 1.09 fold enrichment (6-mer frequency, TF over GST control); in the assay with ETS2, 1.11 fold enrichment (6-mer frequency, TF over GST control); with ETV7 it was 1.12 fold enrichment (6-mer frequency, TF over GST control); in the assay with ELF5, 1.05 fold enrichment (6-mer frequency, TF over GST control); with ETV3, 1.17 fold enrichment (6-mer frequency, TF over GST control). Moreover, in the assay with ETV6, the binding signal was 1 fold enrichment (6-mer frequency, TF over GST control).

As for TTATCA, the binding signal with ERF is 1.14 fold enrichment (6-mer frequency, TF over GST control); with ETV3L it was 1.15 fold enrichment (6-mer frequency, TF over GST control); in the assay with ETS2, 1.04 fold enrichment (6-mer frequency, TF over GST control); with ETV7, 1.03 fold enrichment (6-mer frequency, TF over GST control); with ELF5 it was 1.07 fold enrichment (6-mer frequency, TF over GST control); with ETV3, 1.09 fold enrichment (6-mer frequency, TF over GST control). Further, the binding signal with ETV6 was 1 fold enrichment (6-mer frequency, TF over GST control).

In the case of AACAGC, the binding signal with ERF is 1.15 fold enrichment (6-mer frequency, TF over GST control); with ETV3L, 1.05 fold enrichment (6-mer frequency, TF over GST control); in the assay with ETS2, 1.08 fold enrichment (6-mer frequency, TF over GST control); with ETV7 it was 1.21 fold enrichment (6-mer frequency, TF over GST control); with ELF5 it was 1.09 fold enrichment (6-mer frequency, TF over GST control); in the assay with ETV3 it was 1.13 fold enrichment (6-mer frequency, TF over GST control). Further, the binding signal in the assay with ETV6 is 1.1 fold enrichment (6-mer frequency, TF over GST control).

On to GAACAT, for which the binding signal in the assay with ERF was 1.1 fold enrichment (6-mer frequency, TF over GST control); with ETV3L, 1.01 fold enrichment (6-mer frequency, TF over GST control); with ETS2, 1 fold enrichment (6-mer frequency, TF over GST control); in the assay with ETV7 it was 1.11 fold enrichment (6-mer frequency, TF over GST control); in the assay with ELF5 it was 1.09 fold enrichment (6-mer frequency, TF over GST control); with ETV3, 1.08 fold enrichment (6-mer frequency, TF over GST control). Besides, the binding signal in the assay with ETV6 was 1.07 fold enrichment (6-mer frequency, TF over GST control).

For AATCGC, the binding signal was 1.01 fold enrichment (6-mer frequency, TF over GST control) in the assay with ERF; 1.05 fold enrichment (6-mer frequency, TF over GST control) with ETV3L; 1.17 fold enrichment (6-mer frequency, TF over GST control) with ETS2; 1.07 fold enrichment (6-mer frequency, TF over GST control) with ETV7; 1.1 fold enrichment (6-mer frequency, TF over GST control) with ELF5; 1.08 fold enrichment (6-mer frequency, TF over GST control) in the assay with ETV3. Also, the binding signal in the assay with ETV6 is 1.17 fold enrichment (6-mer frequency, TF over GST control).

The values above are taken from article PMC7862700, “An all-to-all approach to the identification of sequence-specific readers for epigenetic DNA modifications on cytosine”.
